Data published in PubChem BioAssay (Tox21).
Results filed as inconclusive are left out. Active and inactive are the calls of the source. Unless noted, the call rests on the fitted dose curve; in most records, active means well fitted curve in the direction sought with a large enough effect in the repeat runs; inconclusive means weak or mixed curves; inactive means no such curve, though single readings can be large; an effect the other way counts as inactive or inconclusive.

Tests used:
[1] = qHTS assay to identify small molecule antagonists of the glucocorticoid receptor (GR) signaling pathway - cell viability counter screen (AID 720693); further: nearly all actives have a fitted effect of over 55% in size
[2] = qHTS assay for identifying genotoxic compounds that show differential cytotoxicity against isogenic chicken DT40 cell lines with known DNA damage response pathways - wild type cell line (AID 743012); further: nearly all actives have a fitted effect of over 60% in size; further: potency means the concentration at half of the fitted maximal effect
Method in brief: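 Viability of DNA repair-proficient chicken DT40 cells was assessed by CellTiter-Glo luminescence following 40 h compound exposure at 37 C/5% CO2.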

[3] = qHTS assay for identifying genotoxic compounds that show differential cytotoxicity against isogenic chicken DT40 cell lines with known DNA damage response pathways - Rev3 mutant cell line (AID 743014); further: nearly all actives have a fitted effect of over 55% in size; further: potency means the concentration at half of the fitted maximal effect
[4] = qHTS assay for identifying genotoxic compounds that show differential cytotoxicity against isogenic chicken DT40 cell lines with known DNA damage response pathways - Rad54/Ku70 mutant cell line (AID 743015); further: nearly all actives have a fitted effect of over 60% in size; further: potency means the concentration at half of the fitted maximal effect
[5] = qHTS assay to identify small molecule antagonists of the androgen receptor (AR) signaling pathway - cell viability counter screen (AID 743033; further: nearly all actives have a fitted effect of over 45% in size)
[6] = qHTS assay to identify small molecule antagonists of the androgen receptor (AR) signaling pathway using the MDA cell line - cell viability counter screen (AID 743041; further: nearly all actives have a fitted effect of over 45% in size)
Method in brief: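 qHTS viability read-out; MDA-kb2 AR-luc; R1881-stimulated; 16 h exposure at 37C, 0% CO2; CellTiter-Fluor, 30 min; fluorescence intensity.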

[7] = tested on: thyroid hormone receptor (rat, GH3 cells); test: qHTS assay to identify small molecule agonists of the thyroid receptor (TR) signaling pathway (AID 743066; calls by dose curve)
[8] = qHTS assay to identify small molecule antagonists of the estrogen receptor alpha (ER-alpha) signaling pathway - cell viability counter screen (AID 743074; calls by dose curve; further: nearly all actives have a fitted effect of over 45% in size)
Aromatase (Homo sapiens) = Aromatase (Homo sapiens) (UniProt P11511); test: qHTS assay to identify aromatase inhibitors (AID 743083); further: nearly all actives have a fitted effect of over 55% in size; further: potency means the concentration at half of the fitted maximal effect
[9] = molecular target: Androgen receptor (Homo sapiens) (UniProt P10275); test: qHTS assay to identify small molecule agonists of the androgen receptor (AR) signaling pathway using the MDA cell line (AID 743040; further: nearly all actives have a fitted effect of over 20% in size)
Method in brief: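 Agonist activity is measured as luciferase luminescence in human MDA-kb2 cells whose MMTV reporter responds to both AR and GR. Compounds in DMSO incubate 16 h at 37C, 0% CO2, and ONE-Glo is read after 30 min.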

[10] = molecular target: Estrogen receptor (Homo sapiens) (UniProt P03372); test: qHTS assay to identify small molecule agonists of the estrogen receptor alpha (ER-alpha) signaling pathway (AID 743075; calls by dose curve)
[11] = molecular target: Estrogen receptor (Homo sapiens) (UniProt P03372); test: qHTS assay to identify small molecule agonists of the estrogen receptor alpha (ER-alpha) signaling pathway using the BG1 cell line (AID 743079); further: nearly all actives have a fitted effect of over 20% in size
[12] = qHTS assay to identify small molecule antagonists of the estrogen receptor alpha (ER-alpha) signaling pathway using the BG1 cell line (AID 743080; calls by dose curve;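 further: BG1 cells stimulated with 17beta-estradiol alongside compound; series mostly up to about 70 µM; nearly all actives have a fitted effect of over 25% in size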)
Method in brief: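 BG1-Luc-4E2 cells (endogenous full-length ER-alpha, 4xERE luciferase) hormone-starved 5 days in charcoal-stripped FBS, plated 4,000/well for 24 h, then compound plus 17beta-estradiol for 21.5 h at 37 C; ONE-Glo luminescence read.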

[13] = qHTS assay to identify small molecule antagonists of the thyroid receptor (TR) signaling pathway - cell viability counter screen (AID 743064); further: nearly all actives have a fitted effect of over 50% in size; further: potency means the concentration at half of the fitted maximal effect
Method in brief: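 GH3.TRE-Luc cells, 4 h pre-plating; cpd + T3 1 nM final; 37 °C 23.5 h; CellTiter-Fluor 30 min; fluorescence read.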

[14] = qHTS assay to identify small molecule antagonists of the thyroid receptor (TR) signaling pathway (AID 743065); further: nearly all actives have a fitted effect of over 55% in size; further: potency means the concentration at half of the fitted maximal effect
Method in brief: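 GH3.TRE-Luc rat pituitary cells carrying two TR response elements driving luciferase were plated for 4 h, given compound plus 1 nM T3 (final), and incubated 23.5 h at 37 C. ONE-Glo luminescence measured reporter inhibition; CellTiter-Fluor fluorescence tracked cytotoxicity.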

[15] = qHTS assay to identify small molecule antagonists of the estrogen receptor alpha (ER-alpha) signaling pathway using the BG1 cell line - cell viability counter screen (AID 743081);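 further: compound given together with 17beta-estradiol as the ER stimulus; nearly all actives have a fitted effect of over 45% in size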; further: potency means the concentration at half of the fitted maximal effect
[16] = molecular target: Androgen receptor (Homo sapiens) (UniProt P10275); test: qHTS assay to identify small molecule agonists of the androgen receptor (AR) signaling pathway (AID 743036; active means well fitted activation curve with a large enough effect in the signal ratio in the repeat runs, with a control signal flat, not every such curve was filed as active; the % refers to the signal ratio)
Method in brief: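 AR-bla HEK293 cells, 2,000/well; 4 h preincubation 37C/5% CO2; compound (DMSO) 16 h at 37C; LiveBLAzer B/G FRET substrate 2 h RT; fluorescence intensity read-out.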

[17] = molecular target: Androgen receptor (Homo sapiens) (UniProt P10275); test: qHTS assay to identify small molecule antagonists of the androgen receptor (AR) signaling pathway using the MDA cell line (AID 743042; further: nearly all actives have a fitted effect of over 55% in size)
Method in brief: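 MDA-kb2 cells (human breast carcinoma, stably carrying an MMTV-luciferase reporter responsive to AR and GR) were plated at 3,000 cells/well and preincubated 5 hr at 37C, then given compound plus R1881 agonist for 16 h. ONE-Glo luminescence was read.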

[18] = molecular target: Estrogen receptor (Homo sapiens) (UniProt P03372); test: qHTS assay to identify small molecule antagonists of the estrogen receptor alpha (ER-alpha) signaling pathway (AID 743069; active means well fitted curve in the direction sought with a large enough effect in the signal ratio in the repeat runs, not every such curve was filed as active; the % refers to the signal ratio)
Method in brief: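 Screening used a UAS-driven beta-lactamase reporter integrated into HEK293 cells expressing ER-alpha, stimulated with 17beta-estradiol alongside test compounds over 18 hr at 37C; signal came from LiveBLAzer B/G FRET fluorescence.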

[19] = molecular target: Androgen receptor (Homo sapiens) (UniProt P10275); test: qHTS assay to identify small molecule antagonists of the androgen receptor (AR) signaling pathway (AID 743035; active means well fitted inhibition curve with a large enough effect in the signal ratio in the repeat runs, not every such curve was filed as active; the % refers to the signal ratio)
Method in brief: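 Reporter HEK293 cells were exposed to compounds and R1881 overnight (16 h, 37C); beta-lactamase activity was then quantified by FRET fluorescence.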
On the % scale 0 is the no-effect control and ±100 the full control effect.

Sequence of Estrogen receptor (Homo sapiens) (P03372 whole entry, looked up): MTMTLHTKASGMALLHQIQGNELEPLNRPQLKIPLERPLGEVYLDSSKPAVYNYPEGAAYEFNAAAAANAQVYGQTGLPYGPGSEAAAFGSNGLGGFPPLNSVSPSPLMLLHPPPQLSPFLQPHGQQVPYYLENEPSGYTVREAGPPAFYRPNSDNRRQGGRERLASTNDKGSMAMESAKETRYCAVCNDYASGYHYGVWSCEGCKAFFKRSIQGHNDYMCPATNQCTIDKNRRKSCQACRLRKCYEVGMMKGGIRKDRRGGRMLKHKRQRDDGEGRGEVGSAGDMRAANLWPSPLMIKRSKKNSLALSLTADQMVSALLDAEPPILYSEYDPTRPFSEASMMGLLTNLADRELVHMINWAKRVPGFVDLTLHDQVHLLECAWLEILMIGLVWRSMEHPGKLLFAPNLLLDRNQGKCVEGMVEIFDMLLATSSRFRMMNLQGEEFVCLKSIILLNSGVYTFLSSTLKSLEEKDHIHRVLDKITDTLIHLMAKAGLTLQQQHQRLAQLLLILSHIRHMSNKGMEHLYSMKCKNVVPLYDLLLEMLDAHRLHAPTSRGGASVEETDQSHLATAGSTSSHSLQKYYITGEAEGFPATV
Sequence of Androgen receptor (Homo sapiens) (P10275 whole entry, looked up): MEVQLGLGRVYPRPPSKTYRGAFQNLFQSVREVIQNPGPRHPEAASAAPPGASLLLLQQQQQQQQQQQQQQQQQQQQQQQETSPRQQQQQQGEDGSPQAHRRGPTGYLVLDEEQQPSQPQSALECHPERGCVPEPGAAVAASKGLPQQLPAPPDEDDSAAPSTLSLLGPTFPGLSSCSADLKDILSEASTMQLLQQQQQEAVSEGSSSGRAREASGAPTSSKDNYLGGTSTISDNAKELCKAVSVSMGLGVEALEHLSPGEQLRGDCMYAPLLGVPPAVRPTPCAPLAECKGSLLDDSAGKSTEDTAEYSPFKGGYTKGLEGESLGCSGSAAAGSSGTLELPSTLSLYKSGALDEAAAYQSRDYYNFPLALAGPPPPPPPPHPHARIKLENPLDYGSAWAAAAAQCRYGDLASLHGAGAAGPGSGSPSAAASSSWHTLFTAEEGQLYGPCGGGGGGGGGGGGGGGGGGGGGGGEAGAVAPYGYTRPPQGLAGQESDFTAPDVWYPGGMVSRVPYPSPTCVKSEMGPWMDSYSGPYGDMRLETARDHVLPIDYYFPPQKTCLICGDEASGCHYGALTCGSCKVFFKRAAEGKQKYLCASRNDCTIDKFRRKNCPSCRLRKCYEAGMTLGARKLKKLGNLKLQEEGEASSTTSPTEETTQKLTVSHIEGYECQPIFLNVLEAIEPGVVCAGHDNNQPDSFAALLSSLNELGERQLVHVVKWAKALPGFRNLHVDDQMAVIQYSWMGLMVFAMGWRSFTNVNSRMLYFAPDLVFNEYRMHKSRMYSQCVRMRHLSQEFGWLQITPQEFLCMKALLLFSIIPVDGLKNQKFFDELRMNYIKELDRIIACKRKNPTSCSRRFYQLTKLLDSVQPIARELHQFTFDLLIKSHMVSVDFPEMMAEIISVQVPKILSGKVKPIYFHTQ
Sequence of Aromatase (Homo sapiens) (P11511 whole entry, looked up): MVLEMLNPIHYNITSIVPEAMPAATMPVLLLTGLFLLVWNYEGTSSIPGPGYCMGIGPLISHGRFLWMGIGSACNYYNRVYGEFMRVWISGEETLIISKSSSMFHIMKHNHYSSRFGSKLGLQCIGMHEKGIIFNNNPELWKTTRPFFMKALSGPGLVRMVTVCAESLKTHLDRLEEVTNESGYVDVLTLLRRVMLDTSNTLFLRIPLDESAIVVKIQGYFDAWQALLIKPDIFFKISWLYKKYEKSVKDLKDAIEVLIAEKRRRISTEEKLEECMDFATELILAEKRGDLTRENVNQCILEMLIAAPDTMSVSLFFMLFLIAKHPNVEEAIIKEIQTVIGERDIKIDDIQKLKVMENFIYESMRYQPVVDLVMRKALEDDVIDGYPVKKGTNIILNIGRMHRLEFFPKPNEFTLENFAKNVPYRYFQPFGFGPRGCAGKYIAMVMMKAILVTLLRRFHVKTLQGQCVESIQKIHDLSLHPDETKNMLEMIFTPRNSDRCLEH

COc1cc2c(cc1OC)C(C(C(=O)N(CCc1ccc(OC)c(OC)c1OC)CCc1ccc(OC)c(OC)c1OC)c1ccccc1)=NCC2 (configuration not stated)
inactive: Potency [1] | Potency [5] | Potency [6] | Potency [7] | Potency [8] | Potency (Aromatase (Homo sapiens))
active: Potency [2] 6.68 µM | Potency [3] 10.6 µM | Potency [4] 11.9 µM

Cc1cccc(C)c1OCC(=O)N[C@@H](Cc1ccccc1)[C@@H](O)C[C@H](Cc1ccccc1)NC(=O)[C@H](C(C)C)N1CCCNC1=O
active: Potency [2] 16.8 µM | Potency [3] 16.8 µM | Potency [4] 11.9 µM
inactive: Potency [1] | Potency [9] | Potency [10] | Potency [11] | Potency [12]

CCCCC(CC)CN1C(=O)C2C3C=CC(C3)C2C1=O (configuration not stated)
active: Potency [2] 38.6 µM | Potency [3] 27.3 µM | Potency [4] 43.3 µM | Potency [13] 54.5 µM | Potency [14] 48.6 µM
inactive: Potency [1] | Potency [6] | Potency [7] | Potency [8] | Potency [10] | Potency [11] | Potency [12] | Potency [15]

COc1cc(C(=O)OCCCN2CCCN(CCCOC(=O)c3cc(OC)c(OC)c(OC)c3)CC2)cc(OC)c1OC
active: Potency [2] 8.41 µM | Potency [3] 15 µM | Potency [4] 8.41 µM | Potency [13] 8.41 µM | Potency [14] 13.3 µM | Potency [15] 9.44 µM
inactive: Potency [1] | Potency [16] | Potency [9] | Potency [6] | Potency [17] | Potency [18] | Potency [10] | Potency (Aromatase (Homo sapiens))

CN(Cc1ccc(C(C)(C)C)cc1)Cc1cccc2ccccc12
inactive: Potency [1] | Potency [2] | Potency [3] | Potency [4] | Potency [5] | Potency [6] | Potency [7] | Potency [18] | Potency [8] | Potency [10] | Potency [11] | Potency [12] | Potency [15] | Potency (Aromatase (Homo sapiens))

CCCCCCCC#N
inactive: Potency [1] | Potency [2] | Potency [3] | Potency [4] | Potency [6] | Potency [13] | Potency [14] | Potency [7] | Potency [15]

C/C=C/C(=O)CC
inactive: Potency [1] | Potency [2] | Potency [3] | Potency [4] | Potency [5] | Potency [6] | Potency [14] | activation [7] 0.0391% [at 18 µM] | activity, negative = cytotoxicity [8] -6.1% [at 15 µM] | activation [10] -0.96% [at 14.9 µM] | Potency [11] | Potency [12] | Potency [15] | Potency (Aromatase (Homo sapiens))

O=C1CCCCCCCCCCCC(=O)OCCO1
inactive: Potency [1] | Potency [5] | Potency [9] | Potency [6] | Potency [17] | Potency [7] | Potency [18] | Potency [8] | Potency [10] | Potency [11] | Potency [12] | Potency [15]
active: Potency [2] 54.5 µM | Potency [4] 27.3 µM | Potency (Aromatase (Homo sapiens)) 48.6 µM

CC(=O)NO
inactive: Potency [1] | Potency [2] | Potency [4] | Potency [5] | Potency [19] | Potency [16] | Potency [9] | Potency [6] | Potency [17] | Potency [13] | Potency [14] | Potency [7] | Potency [8] | Potency [15] | Potency (Aromatase (Homo sapiens))

CC1(c2ccccc2)OC(C(=O)O)=CC1=O (configuration not stated)
inactive: Potency [1] | Potency [2] | Potency [4] | Potency [5] | Potency [6] | Potency [13] | Potency [14] | Potency [7] | Potency [8] | Potency [15] | Potency (Aromatase (Homo sapiens))

COc1cc2nc(N(C)CCCNC(=O)C3CCCO3)nc(N)c2cc1OC (configuration not stated)
inactive: Potency [1] | Potency [2] | Potency [4] | Potency [5] | Potency [6] | Potency [13] | Potency [14] | Potency [7] | Potency [8] | Potency [10] | Potency [11] | Potency [12] | Potency [15] | Potency (Aromatase (Homo sapiens))

Nc1c(CC(=O)O)cccc1C(=O)c1ccc(Br)cc1
inactive: Potency [1] | Potency [2] | Potency [4] | Potency [5] | Potency [6] | Potency [13] | Potency [7] | Potency [18] | Potency [8] | Potency [10] | Potency [11] | Potency [12] | Potency [15] | Potency (Aromatase (Homo sapiens))

CCCCCCCCO[C@@H]1O[C@H](CO)[C@@H](O)[C@H](O)[C@H]1O
inactive: Potency [1] | Potency [2] | Potency [4] | Potency [5] | Potency [6] | Potency [13] | Potency [14] | Potency [7] | Potency [18] | Potency [8] | Potency [10] | Potency [11] | Potency [12] | Potency [15] | Potency (Aromatase (Homo sapiens))

C[C@@H](c1ncncc1F)C(O)(Cn1cncn1)c1ccc(F)cc1F (some centres not stated)
inactive: Potency [1] | Potency [2] | Potency [4] | Potency [5] | Potency [19] | Potency [9] | Potency [6] | Potency [17] | Potency [13] | Potency [14] | Potency [7] | Potency [10] | Potency [11] | Potency [12] | Potency [15] | Potency (Aromatase (Homo sapiens))

CCCCOC(=O)CCCCCCCC(=O)OCCCC
inactive: Potency [1] | Potency [2] | Potency [4] | Potency [5] | Potency [6] | Potency [13] | Potency [14] | Potency [7] | Potency [8] | Potency [15] | Potency (Aromatase (Homo sapiens))
